TAG inh = triacylglycerol accumulation inhibition; H9c2 cells, Nile Red lipid (TAG) fluorescence; cells loaded with 200 µM oleic acid; 0.66% of 230,000 active; inhibition, % at 12.5 µM;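 active = pattern-corrected inhibition of lipid staining of at least 50% with the nuclear-stain viability signal not falling by more than 50%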
Gli-Sufu antag = antagonists of Gli-Sufu signaling | Sufu-KO-LIGHT fibroblasts, Gli luciferase reporter luminescence | inhibition, % at 5 µM | 0.74% of 340,000 active | AID 588413;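 active = inhibition above about 55%, limit read from the data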
697 NFkB inh = lowers PMA/ionomycin-induced NF-kB signal in 697 B cells; 697 B-cell NF-kB luciferase reporter, 16 h; inhibition, % at 4 µM; 0.33% of 330,000 active; in the data active = inhibition above about 35%
Cardio protect = modulators protecting cardiomyocytes from myocardial damage; H9c2 cardiomyocytes, H2O2 injury protection, ATPLite, 2 h; protection from H2O2 cell death, % at 20 µM; 0.63% of 360,000 active; AID 588492;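 active = compounds giving at least 50% protection of heart cells from peroxide-induced death in the single-dose screen, raw or plate-pattern-corrected value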
NR2F2 inh = blocks human COUP-TFII nuclear receptor | P24468 | HEK293T NGFI-A luciferase reporter, luminescence | inhibition, % at 8.6 µM | 0.7% of 370,000 active | AID 686940;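 active = inhibition above a per-plate cutoff, mean inhibition of test wells between control levels plus 3 SD, cut at about 38% in these data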;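 also: cells cotransfected with COUP-TFII expression vector driving the NGFI-A reporter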
Target sequence (P24468 whole entry, looked up): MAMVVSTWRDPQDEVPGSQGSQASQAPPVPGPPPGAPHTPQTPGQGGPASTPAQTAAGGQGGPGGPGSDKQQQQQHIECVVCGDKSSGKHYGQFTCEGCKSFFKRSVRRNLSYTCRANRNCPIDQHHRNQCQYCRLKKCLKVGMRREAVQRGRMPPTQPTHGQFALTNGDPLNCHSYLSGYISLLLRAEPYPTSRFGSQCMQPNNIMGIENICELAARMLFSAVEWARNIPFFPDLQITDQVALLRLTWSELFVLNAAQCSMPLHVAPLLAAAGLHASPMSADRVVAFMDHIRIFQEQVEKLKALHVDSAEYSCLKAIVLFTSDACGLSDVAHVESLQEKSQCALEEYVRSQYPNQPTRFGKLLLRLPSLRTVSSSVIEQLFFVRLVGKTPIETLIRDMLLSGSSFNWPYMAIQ
Jurkat NFkB inh = lowers PMA/ionomycin-induced NF-kB signal in Jurkat cells. PMA/ionomycin-induced NF-kB luciferase reporter, luminescence. inhibition, % at 4 µM. 0.53% of 330,000 active; in the data active = inhibition above about 50%
697 NFkB conf = lowers PMA/ionomycin-induced NF-kB signal in 697 B cells. shares compounds with 697 NFkB inh. 697 B-cell NF-kB luciferase, 16 h. inhibition, % at 4 µM. 35% of 2,000 active. AID 449746; in the data active = inhibition mostly above about 28%, no sharp cut-off; inactive = mostly below about 22%
Numbers stand for hits; 0 = inactive; - = not tested or not shown. An excerpt weighted towards active compounds, which were near 2.6% of everything screened.

SMILES | TAG inh | Gli-Sufu antag | 697 NFkB inh | Cardio protect | NR2F2 inh | Jurkat NFkB inh | 697 NFkB conf
CCn1c(=O)cc(OCC(=O)Nc2ccc(OC)c(OC)c2)c2ccccc21 | 0 | 0 | 36 | 0 | 0 | 0 | 37
COc1ccc2cc3cc(C(=O)N4CCCCCC4)oc3nc2c1 | - | 0 | 0 | 0 | - | 0 | 0
CCN(CC)CCOC(=O)c1ccc(NC(=O)COc2cc(=O)n(CC)c3ccccc23)cc1 | - | 0 | 39 | 0 | 0 | 0 | 45
CCOc1ccc(NC(=O)CCCc2cc(-c3ccc(OCC)cc3)on2)cc1 | 0 | 0 | 39.8 | 0 | 0 | 0 | 40.2
Nc1cc(Cl)nc(N/N=C/c2ccc([N+](=O)[O-])cc2)n1 | 0 | 0 | 41 | 0 | 0 | 0 | 0
COC(=O)[C@]12C[C@H](CC(=O)NCc3cccc(C(F)(F)F)c3)C(=O)N(Cc3ccc4c(c3)OCO4)C1=C[C@H](C(C)C)O[C@@H]2C1CC1 | - | - | - | - | 0 | - | -
CCCc1c(NC(=O)Nc2ccc(Cl)cc2Cl)cnn1-c1ccccc1 | 0 | 0 | 0 | 0 | 0 | 0 | 0
CC1=Nc2cc(C(=O)NCCCOC(C)C)ccc2Sc2ccccc21 | 0 | 0 | 0 | 0 | 0 | 0 | -
COCCN1Cc2cc(C(=O)OC)c3c(c2C1=O)c1ccccc1n3S(=O)(=O)c1ccc(OC)cc1 | - | - | - | - | 0 | - | -
COc1ccccc1OCC(=O)Nc1nc2c(s1)CCCC2 | - | 0 | 0 | 0 | 0 | 0 | 0
S=C(Nc1ccc(-c2nc3ccccc3[nH]2)cc1)Nc1cccnc1 | - | 0 | 0 | 0 | 0 | 0 | 0
C#CCn1c(S(=O)(=O)Cc2ccc(C)cc2)nc(-c2ccccc2)c1-c1ccccc1 | - | 0 | 0 | 0 | 0 | 0 | 0
COC(=O)C1=C(C)N(Cc2ccccc2C(F)(F)F)C(=NCC2CC2)NC1c1cccc(F)c1 (stereo not drawn) | - | - | - | - | 0 | - | -
COc1ccc(-c2csc(Nc3cccc(C)n3)n2)cc1C | - | 0 | - | 0 | 0 | - | -
Cc1ccc(NC(=O)c2ccc(CS(=O)(=O)Cc3ccccc3C)o2)cc1C | - | - | - | - | 0 | - | -
Cc1ccc(CN2CCCC2(C)C(=O)NC(C)C)cc1 (stereo not drawn) | 0 | - | - | 0 | 0 | - | -
N#C/C(=C/c1ccc(-c2cccc([N+](=O)[O-])c2)o1)C(=O)Nc1nc(-c2cccs2)cs1 | 0 | 0 | - | 0 | 0 | - | -
C[C@@H]1COc2cc(N3CCOCC3)ccc2S(=O)(=O)N1 | - | - | - | - | 0 | - | -
CCc1c(C(=O)NC2CCCc3ccccc32)[nH]c(C)c1C(C)=O (stereo not drawn) | - | 0 | 0 | 0 | 0 | 0 | 0
O=C1COc2ccccc2C(c2nnnn2-c2ccc3ccccc3c2)N1C1CC1 (stereo not drawn) | - | - | - | - | 0 | - | -
COc1cccc(/C=C2/SC(=S)N(CCCC(=O)Nc3ccc(O)cc3)C2=O)c1 | 0 | 0 | 79.6 | 0 | 0 | 0 | 74.4
CC(=O)Nc1ccc(NC(=O)c2cccc(-c3cc4ccccc4oc3=O)c2)cc1 | 0 | 0 | 0 | 0 | 0 | 0 | -
Cn1c(=N)n(CC(=O)c2ccccc2)c2ccccc21 | 0 | 0 | 0 | 0 | 0 | 0 | 0
COc1ccc(-n2nnnc2S(=O)(=O)CC(=O)N2CCCCC2)cc1 | 0 | 0 | 39 | 0 | 0 | 0 | 60
CCCCNS(=O)(=O)CC1NCc2ccc(C)cc21 (stereo not drawn) | - | - | - | - | 0 | - | -
SMILES | TAG inh | Gli-Sufu antag | 697 NFkB inh | Cardio protect | NR2F2 inh | Jurkat NFkB inh | 697 NFkB conf
Cc1ccnc(Nc2nc(-c3ccccc3)cs2)c1 | 0 | 0 | 0 | 0 | 0 | 0 | 0
C[C@H]1[C@@H](C(=O)N2CCCC2)Cc2nc3ccccc3nc2C[C@@H]1c1ccccc1 | - | - | - | - | 0 | - | -
COc1ccc(COc2cc(-c3cccc(OC)c3)nc3ccc(NC(=O)c4ccccc4)cc23)cc1 | - | 0 | 39.5 | 0 | 0 | 0 | 0
O=[N+]([O-])c1ccc(Sc2ncccn2)c([N+](=O)[O-])c1 | 0 | 0 | 40 | 0 | 0 | 0 | 0
COCCNC(=O)c1c(N)n(-c2cccc(C)c2)c2nc3ccccc3nc12 | 0 | 0 | 35 | 0 | 0 | 0 | 0
CCCCOCCCNC(=O)C[C@@H]1C(=O)N(CCc2ccc(Cl)cc2)C2=CCCC[C@]21C(=O)OCC | - | - | - | - | 0 | - | -
COc1cccc(N(C)C(=O)[C@@H](C2CC2)[C@@H](O)c2ccc(Cl)cc2)c1 | - | - | - | - | 0 | - | -
CCc1noc(C)c1C(=O)N1CCN(CC(=O)OC)CC1 | - | - | - | - | 0 | - | -
CN(C)c1ccc(-c2nc3cc(N)ccc3o2)cc1 | 0 | 0 | 0 | 0 | 0 | 0 | 0
CCC(=O)N1c2ccccc2[C@@H](N(C(C)=O)c2ccccc2)C[C@H]1C | 0 | 0 | 51 | 0 | 0 | 0 | 38
COc1ccc(S[C@]2(C(=O)N3CCN(c4ncccn4)CC3)CC(=O)N(P(=O)(OC)OC)[C@@H]2c2ccc(OC)cc2)cc1 | - | - | - | - | 0 | - | -
O=C(CCCN1C(=O)/C(=C/c2ccccc2Cl)SC1=S)Nc1cccnc1 | 0 | 0 | 82.5 | 0 | 0 | 0 | 61.0
CC(C)CNc1ncnc2c1ncn2[C@H]1CN(Cc2ccncc2)C[C@@H](CO)O1 | 0 | - | - | 0 | 0 | - | -
CN(CCO)c1cccc2c1S(=O)(=O)N(Cc1cn(Cc3ccccc3C(F)(F)F)nn1)Cc1ccccc1O2 | - | - | - | - | 0 | - | -
Cc1nc2ccccc2c2oc(C(=O)N3CCN(C(=O)c4ccco4)CC3)cc12 | - | 0 | 0 | 0 | 0 | 0 | -
O=C(NC1CCCCN(Cc2cccc(Cl)c2)C1=O)c1ccccc1 (stereo not drawn) | - | - | - | - | 0 | - | -
Cc1ccc(-c2nnc(SCC(=O)Nc3ccc4c(c3)OCCO4)n2-c2ccc(Cl)cc2)cc1 | - | - | - | - | 0 | - | -
O=C(Nc1ccc(-c2nc3ccccc3s2)cc1)C1=COCCO1 | - | 0 | 0 | 0 | 0 | 0 | 0
CC(=O)N1c2cc(S(=O)(=O)Nc3c(C)n(C)n(-c4ccccc4)c3=O)c(Br)cc2CC1C (stereo not drawn) | - | - | - | - | 0 | - | -
COc1ccc(-n2cc(COC(=O)NCCc3c[nH]c4ccccc34)nn2)cc1 | - | - | - | - | 0 | - | -
COc1ccc(S[C@]2(C(=O)N3CCOCC3)CC(=O)N(c3ccsc3)[C@@H]2c2ccc(OC)cc2)cc1 | - | - | - | - | 0 | - | -
Cc1ccc(N2C(N)=C(C#N)C3(C(=O)N(C)c4ccccc43)C3=C2CC(C)(C)CC3=O)cc1Cl (stereo not drawn) | - | 0 | 0 | 0 | 0 | 0 | -
CCCCCN(C(=O)CCC(=O)OCc1cccc(Br)c1)c1c(N)n(CCCC)c(=O)[nH]c1=O | 0 | 0 | 35.2 | 0 | 0 | 0 | 0
COc1ccc(O)c(/C=N/NC(=O)c2ccc(N3CCCC3=O)cc2)c1 | - | 0 | 0 | 0 | 0 | 0 | 0
COc1ccccc1NC(=S)N1CCNC(=O)C1CC(=O)Nc1cccc(C)c1 (stereo not drawn) | 0 | 0 | 37.5 | 0 | 0 | 0 | 0
Cc1ncc(S(=O)(=O)c2ccc(Cl)cc2)c(-c2ccccc2)n1 | - | 0 | 39.7 | 0 | 0 | 0 | 0
CC(C)Oc1ccc(C(=O)Nc2ccc(N(C)C)cc2)cc1 | - | 0 | 45 | 0 | 0 | 0 | 36
Cc1ccc(-c2csc(N3C(=N)SCC3=O)n2)cc1 | - | 0 | 0 | - | 0 | 0 | 0
O=C(Nc1ccccc1Cl)c1ccc2c(=O)n3c(nc2c1)CCC3 | 0 | 0 | 0 | 0 | 0 | 0 | -
CC(C)Nc1nc(-c2ccccc2)nc(-n2ccnc2)n1 | 0 | 0 | 0 | 0 | 0 | 0 | -
